Source: PubChem BioAssay
esBAF inh = SWI/SNF esBAF complex inhibition | mouse ES cells, Bmi1-luciferase knock-in reporter, 24 h; 100% = twice the neutral-well signal | reporter increase, % at 12.5 µM | hit rate 2% among 350,000 | AID 602393; in the data active = activation above about 40%; inconclusive = no clear call, values can overlap the other calls;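 also: 0% = median of the plate's neutral control wells and 100% = double that signal; a rise in the Bmi1 reporter signal indicates esBAF inhibition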
AF4-AF9 inh = blocks AF4 peptide binding to human AF9; AlphaScreen, biotin-AF4 peptide binding to FLAG-AF9; inhibition, % at 10 µM; hit rate 0.47% among 350,000; AID 651704;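 active = every replicate reaching a set inhibition limit, whatever the replicate mean, cut at about 25% in these data; inconclusive = mean inhibition reaches that limit but some replicates miss it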;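 also: 0% = plate neutral control median and 100% = total signal loss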
Target sequence (P42568 whole entry, looked up): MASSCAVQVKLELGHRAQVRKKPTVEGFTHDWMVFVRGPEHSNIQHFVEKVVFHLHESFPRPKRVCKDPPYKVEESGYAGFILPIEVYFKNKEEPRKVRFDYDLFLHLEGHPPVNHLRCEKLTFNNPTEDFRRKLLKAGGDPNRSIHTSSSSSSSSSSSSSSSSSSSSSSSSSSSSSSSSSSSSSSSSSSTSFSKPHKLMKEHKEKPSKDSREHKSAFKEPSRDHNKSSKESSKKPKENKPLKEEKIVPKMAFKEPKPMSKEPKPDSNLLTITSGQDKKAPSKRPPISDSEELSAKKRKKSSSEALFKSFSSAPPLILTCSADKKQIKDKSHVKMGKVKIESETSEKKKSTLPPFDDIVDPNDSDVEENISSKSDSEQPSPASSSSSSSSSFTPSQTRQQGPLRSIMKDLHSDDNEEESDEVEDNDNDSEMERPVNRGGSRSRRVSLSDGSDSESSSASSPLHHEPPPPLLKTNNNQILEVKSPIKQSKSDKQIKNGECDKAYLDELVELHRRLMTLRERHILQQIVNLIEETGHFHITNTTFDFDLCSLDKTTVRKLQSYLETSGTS
Wnt act = activators of Wnt/beta-catenin signaling | Wnt/beta-catenin reporter cell assay, activator, plate reader | activation, % at 9.35 µM | hit rate 1.2% among 300,000 | AID 743398; in the data active = activation above about 30%, passing the limit was not always enough; inconclusive = no clear call, values can overlap the other calls;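 also: 0% = neutral control wells and 100% = positive control wells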
Ecoli rRNA inh = selective bacterial rRNA inhibition in E. coli. E. coli WT GFP vs humanized-ribosome RFP mutants, fluorescence, 24 h; hits give low values; DMSO median 0, no signal -100. GFP signal change (wild-type ribosome), % (no concentration beside the values). hit rate 1.6% among 350,000. AID 720706;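 active = significant combined selectivity score with lowered wild-type GFP, culture density cut under 30%, mutant RFP and density less affected; inactive = any of these conditions unmet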
MITF TRPM1 HTS = activators of MITF-driven TRPM1 promoter activity in SK-MEL-5 cells. activation, % at 12.5 µM. SK-MEL-5 TRPM1-promoter luciferase, 24 h; % of positive control, neutral wells = 0. AID 588334. hit rate 0.75% among 300,000;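 active = mean activation of at least 80% with every replicate also reaching 80%; inconclusive = mean reaches 80% but some replicate falls short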;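 also: 0% = neutral control wells and 100% = parthenolide positive control wells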
AID977621 = growth inhibition of wild-type GFP E. coli, dose response, H69 mutant RFP, cherry-pick. shares compounds with Ecoli rRNA inh. E. coli wild-type GFP strain growth, fluorescence, 24 h. activity change, negative = inhibition at 50 µM. 1,900 tested, under 10 active;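 active = Wild-type ribosome reporter drop at least double the humanized mutant ribosome reporter drop, growth loss under a set limit; inconclusive = no clear call, values can overlap the other calls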;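 also: wild-type GFP and H69 mutant RFP strains grown together 50/50 in each well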
AID977628 = E. coli growth inhibition, wild-type GFP versus h24 humanized RFP strain, dose response, h24 mutant RFP vs wild-type GFP, cherry-pick; shares compounds with Ecoli rRNA inh; E. coli WT GFP strain growth, fluorescence, 24 h; activity change, negative = inhibition at 50 µM; 1,900 tested, under 10 active;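 active = compound lowering the normal-ribosome reporter at least twice as much as the humanized-ribosome reporter, growth loss under a set limit; inconclusive = no clear call, values can overlap the other calls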;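 also: wild-type GFP and h24 humanized RFP strains co-cultured 1 to 1 per well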
Starred values were filed as active, the others as inactive; ? = inconclusive; nt = no result given. In the library only some 3.7% were active in any assay of this set; here they are far more common.

SMILES | esBAF inh | AF4-AF9 inh | Wnt act | Ecoli rRNA inh | MITF TRPM1 HTS | AID977621 | AID977628
COc1ccc(-c2nn(-c3ccccc3C)cc2CNCc2cccnc2)cc1F | -1 | -1 | 2 | -18* | -9 | 3.6 | -12
Cc1cc(C(=O)OCC(=O)Nc2cccc(S(N)(=O)=O)c2)c2ccccc2n1 | nt | -11 | 1 | -20* | -6 | -6.5 | nt
O=C(COc1ccccc1Cl)NC(=O)NC1CCCCC1 | 12 | -1 | 4 | -1 | 58 | nt | nt
COc1ccc(CNC(=O)c2cc3c(s2)CN(Cc2ccccc2)C3)cc1 | nt | 1 | -1 | -22* | 0 | -20 | nt
C=C(C)Cn1c(=O)c2c(nc3n2CC(C)CN3Cc2ccccc2)n(C)c1=O (stereo not given) | -2 | 4 | -2 | -24* | 2 | -16 | ?
Cc1cc(C)nc(NC(=S)Nc2ccc(F)cc2F)c1 | nt | 0 | 0 | 20 | -1 | nt | nt
O=C(O)CC1(CC(=O)Nc2ccc3sccc3c2)CCCCC1 | nt | 3 | -1 | -26* | nt | 5.9 | -11
COc1ccccc1C(=O)NCCC(=O)Nc1ccc(S(=O)(=O)N2CC(C)CC(C)C2)cc1 (stereo not given) | 9 | -2 | 0 | -1 | 8 | nt | nt
C[C@H]1CN([C@@H](C)CO)C(=O)c2cc(NS(=O)(=O)c3ccccc3)ccc2O[C@H]1CN(C)Cc1ccncc1 | 0 | -1 | nt | -3 | nt | nt | nt
Cc1ccc(NC(=O)C2CCCC2)c(Br)c1 | 12 | -6 | 2 | 6 | nt | nt | nt
CCOC(=O)Cc1cc(=O)n2[nH]c(-c3ccccc3)cc2n1 | 2 | nt | -4 | -4 | -8 | nt | nt
CC(C)(C)C1CCC(C(=O)OCC(=O)N2CCN(C(=O)c3ccco3)CC2)CC1 (stereo not given) | -7 | 0 | -1 | -22* | -21 | -5 | -5.6
CC(=O)N(CCC1(c2ccc(C)cc2)CCOC(C(C)C)C1)Cc1ccco1 (stereo not given) | -7 | 5 | -2 | -20* | 18 | -14 | nt
COc1cccc(-c2ccc(NC(=O)C3CCCN(Cc4cnn(C(C)C)c4)C3)cc2)c1 (stereo not given) | -2 | -8 | -2 | -24* | 17 | nt | -0.47
CCOC(=O)C(C)(C)n1nnc(-c2ccc([N+](=O)[O-])cc2)n1 | 12 | -3 | 8 | -23* | 8 | -7.4 | ?
O=[N+]([O-])c1ccc(O)c(CSc2nnnn2-c2ccccc2)c1 | 0 | -1 | 1 | -26* | 5 | -28 | -13
O=C(Cn1c2[n+](c3ccc(C(F)(F)F)cc31)CCCCC2)c1cccc([N+](=O)[O-])c1 | 1 | 2 | nt | 4 | 6 | nt | nt
CC(C)N(C(=O)COC(=O)c1ccc(Cl)c(S(N)(=O)=O)c1)C(C)C | nt | -15 | -1 | 7 | 3 | nt | nt
COCC1CCN(C(=O)c2cc(COc3ccc(OC)cc3Cl)on2)C1 (stereo not given) | nt | 1 | 9 | -1 | nt | nt | nt
CCn1c(CNC(=O)Cc2ccc(OC)cc2)nnc1SCC(=O)c1ccccc1 | nt | -10 | -1 | 10 | 6 | nt | nt
Cc1cc(C)c(C(=O)N2CCCC(Nc3ccc(F)cc3)C2)o1 (stereo not given) | -3 | 8 | 0 | -3 | 1 | nt | nt
O=C(Cc1ccccc1Cl)Nc1nc2ccccc2[nH]1 | 25 | -7 | 4 | -20* | 4 | -8.9 | ?
COc1cc(NC(=O)COC(=O)CC(C)(C)C)c(C)cc1[N+](=O)[O-] | nt | 5 | 2 | -22* | 17 | ? | nt
CC(=O)OCC(=O)[C@@]1(O)CCC2C3CCC4=CC(=O)CCC4(C)C3C(=O)CC21C (stereo not given in full) | 8 | -15 | -1 | 5 | -3 | nt | nt
Cc1ccc(Cc2c(-c3cccc(Br)c3)nc3ccc(C)cn23)cc1 | nt | 1 | -1 | -27* | nt | 0.33 | -9
O=C(O)c1cc2ccc3ccccc3c2[nH]1 | -11 | 2 | -2 | -26* | -16 | -5.3 | nt
COc1cccc(NC(=O)c2ccc(NCCCN3CCC(C)CC3)c([N+](=O)[O-])c2)c1 | -3 | 4 | -4 | -25* | 17 | -3.5 | ?
COc1ccc(COC(=O)C2=C(C)NC(=O)NC2c2cc(OC)ccc2OC)cc1 (stereo not given) | 3 | -1 | 0 | 4 | nt | nt | nt
Nc1nc2c(s1)CCc1ccccc1-2 | 27 | 9 | 7 | -3 | 6 | nt | nt
